# Experimental data: PubChem BioAssay (Tox21)
# Unmarked numbers belong to inactive results. The source made the active and inactive calls. Calls come from the whole dose curve; as a rule, active = well fitted curve in the direction sought with a large enough effect in the repeat runs; inconclusive = weak or mixed curves; inactive = flat fitted curve, though single readings scatter.
# Experiment: qHTS assay to test for compound auto fluorescence at 460 nm (blue) in HEK293 cells (AID 720678); note: potency is the fitted concentration of half-maximal effect
# Conditions: blue autofluorescence 405/460 nm; series mostly up to 91.3 µM; fluorescence, % of triamterene: at the top concentration
# Summary of the method: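 Intrinsic compound fluorescence is recorded in live HEK293 cultures after overnight incubation at 37C, 5% CO2, using excitation 405 nm and emission 460 nm. Values are referenced to triamterene.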
# % is set by controls: 0 for no effect and ±100 for the full control effect; tags give direction and shape of the fitted curve or compound fluorescence and quenching.
SMILES,"fluorescence, % of triamterene",Potency
C/C=C/C=C/CCCCCCCO,0.257%,–
Cc1cc(OI)c(C(C)C)cc1-c1cc(C(C)C)c(OI)cc1C,-0.262% [at 46 µM],–
CCCCN(CCCC)CCCOC(=O)c1ccc(N)cc1,-0.0222% [at 18.6 µM],–
CCCCC1C(=O)N(c2ccccc2)N(c2ccc(O)cc2)C1=O (stereo unspecified),-0.133% [at 18.6 µM],–
CC(C)(C)CC(C)(C)c1ccc(OCCO)cc1,–,inactive
CC(C)(C)C(=O)O,0.0203%,–
CCCCC/C(=C\c1ccccc1)CO,-0.0113% [at 95.7 µM],–
C[N+]1(C)CCC(=C(c2ccccc2)c2ccccc2)CC1,0.577% [at 18.6 µM],–
CO[C@H]1C=CO[C@@]2(C)Oc3c(C)c(O)c4c(O)c(c5c(c4c3C2=O)=NC2(CCN(CC(C)C)CC2)N=5)NC(=O)/C(C)=C\C=C/[C@H](C)[C@H](O)[C@@H](C)[C@@H](O)[C@@H](C)[C@H](OC(C)=O)[C@@H]1C,–,inactive
CCC(C)=O,-0.103%,–
C[N+](C)(C)CCOC(N)=O,0.013% [at 46 µM],–
CN1CCN(CCCN2c3ccccc3Sc3ccc(S(=O)(=O)N(C)C)cc32)CC1,0.42% [at 18.6 µM],–
CCCCCC=CCC=CCCCCCCCC(=O)OCC,0.0965% [at 46 µM],–
Cc1cc(O)c(C(C)C)cc1Cl,–,inactive
CCC(Cc1ccccc1)(C(=O)c1ccc(N2CCOCC2)cc1)N(C)C (stereo unspecified),0.438%,–
CCOC(=O)[C@@H](C)Oc1ccc(Oc2nc3ccc(Cl)cc3o2)cc1,0.0493%,–
CC(=O)[C@H]1CC[C@H]2[C@@H]3C[C@H](C)C4=CC(=O)CC[C@]4(C)[C@H]3[C@@H](O)C[C@]12C,-0.0231% [at 18.6 µM],–
CNCCCC1c2ccccc2C=Cc2ccccc21,0.0209% [at 18.6 µM],–
CCc1c2c(nc3ccc(OC(=O)N4CCC(N5CCCCC5)CC4)cc13)-c1cc3c(c(=O)n1C2)COC(=O)[C@]3(O)CC,–,12.6 µM [fluorescent] (active)

SMILES,"fluorescence, % of triamterene",Potency
CC(=O)CC(c1ccc([N+](=O)[O-])cc1)c1c(O)c2ccccc2oc1=O (stereo unspecified),-0.0105% [at 18.6 µM],–
CC(C)(CCl)c1ccccc1,-0.124%,–
CCC(C(=O)OCCN(CC)CC)c1ccccc1 (stereo unspecified),-0.102% [at 46 µM],–
CCOC(=O)c1ccccc1C,-0.0092%,–
CC1CC(=O)NN=C1c1ccc(NCC(C)(C)NCC(O)COc2cc(Cl)ccc2C#N)cc1 (stereo unspecified),-0.0092% [at 46 µM],–
CC[C@@H]([C@H](C)O)n1ncn(-c2ccc(N3CCN(c4ccc(OC[C@@H]5CO[C@@](Cn6cncn6)(c6ccc(F)cc6F)C5)cc4)CC3)cc2)c1=O,0.02% [at 46 µM],–
CCn1nc(C)c2c1C(=O)NCC(c1ccc(O)cc1)=N2,0.517%,–
CCn1cc(C(=O)O)c(=O)c2cc(F)c(N3CCNCC3)nc21,-0.37% [at 18.6 µM],–
CNC(=S)NC,0.108%,–
CCCCOC(=O)CCS,0.0067%,–
Fc1c(F)c(F)c(Br)c(F)c1F,-0.0041%,–
N#C/C(=C1\SCC(c2ccccc2Cl)S1)n1ccnc1 (stereo unspecified),-0.219% [at 46 µM],–
CCC(C)(C)C1CCC(O)CC1 (stereo unspecified),-0.0196%,–
O=S(=O)(c1ccccc1)c1ccc(Cl)cc1,-0.0017%,–
CC(C)OCC1CO1 (stereo unspecified),-0.112%,–
c1cnc2c(n1)CCCC2,-0.0045%,–
COC(=O)Nc1nc2ccc(C(=O)c3cccs3)cc2[nH]1,-0.0118% [at 46 µM],–
CCCCCCCCCCCC[N+](C)(C)CC(=O)[O-],-0.0747%,–
O=C(Nc1ccc([N+](=O)[O-])cc1)Nc1ccc([N+](=O)[O-])cc1,-0.0507% [at 46 µM],–

# Experiment: qHTS assay to test for compound auto fluorescence at 590 nm (red) in HEK293 cells (AID 720679)
# Conditions: red autofluorescence 540/590 nm; series mostly up to 91.3 µM; fluorescence, % of fluorescent control: at the top concentration
# Summary of the method: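 Red autofluorescence, HEK293 cells: 2,000 cells/well; attach 4-5 hr 37C; add 23 nL cpd or DMSO; incubate o/n 37C 5% CO2; read Ex540/Em590; Rose Bengal sodium reference.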
SMILES,"fluorescence, % of fluorescent control",outcome
C/C=C/C=C/CCCCCCCO,-0.147%,–
Cc1cc(OI)c(C(C)C)cc1-c1cc(C(C)C)c(OI)cc1C,0.0971% [at 46 µM],–
CCCCN(CCCC)CCCOC(=O)c1ccc(N)cc1,0.141% [at 18.6 µM],–
CCCCC1C(=O)N(c2ccccc2)N(c2ccc(O)cc2)C1=O (stereo unspecified),-0.0017% [at 18.6 µM],–
CC(C)(C)CC(C)(C)c1ccc(OCCO)cc1,–,inactive
CC(C)(C)C(=O)O,0.417%,–
CCCCC/C(=C\c1ccccc1)CO,-0.0983% [at 95.7 µM],–
C[N+]1(C)CCC(=C(c2ccccc2)c2ccccc2)CC1,-0.153% [at 18.6 µM],–
CO[C@H]1C=CO[C@@]2(C)Oc3c(C)c(O)c4c(O)c(c5c(c4c3C2=O)=NC2(CCN(CC(C)C)CC2)N=5)NC(=O)/C(C)=C\C=C/[C@H](C)[C@H](O)[C@@H](C)[C@@H](O)[C@@H](C)[C@H](OC(C)=O)[C@@H]1C,–,inactive
CCC(C)=O,-0.0154%,–
C[N+](C)(C)CCOC(N)=O,0.073% [at 46 µM],–
CN1CCN(CCCN2c3ccccc3Sc3ccc(S(=O)(=O)N(C)C)cc32)CC1,0.005% [at 18.6 µM],–
CCCCCC=CCC=CCCCCCCCC(=O)OCC,0.0913% [at 46 µM],–
Cc1cc(O)c(C(C)C)cc1Cl,–,inactive
CCC(Cc1ccccc1)(C(=O)c1ccc(N2CCOCC2)cc1)N(C)C (stereo unspecified),-0.019%,–
CCOC(=O)[C@@H](C)Oc1ccc(Oc2nc3ccc(Cl)cc3o2)cc1,0.369%,–
CC(=O)[C@H]1CC[C@H]2[C@@H]3C[C@H](C)C4=CC(=O)CC[C@]4(C)[C@H]3[C@@H](O)C[C@]12C,-0.987% [at 18.6 µM],–
CNCCCC1c2ccccc2C=Cc2ccccc21,-0.279% [at 18.6 µM],–
CCc1c2c(nc3ccc(OC(=O)N4CCC(N5CCCCC5)CC4)cc13)-c1cc3c(c(=O)n1C2)COC(=O)[C@]3(O)CC,-0.0668% [at 46 µM],–

SMILES,"fluorescence, % of fluorescent control",outcome
CC(=O)CC(c1ccc([N+](=O)[O-])cc1)c1c(O)c2ccccc2oc1=O (stereo unspecified),0.088% [at 18.6 µM],–
CC(C)(CCl)c1ccccc1,0.63%,–
CCC(C(=O)OCCN(CC)CC)c1ccccc1 (stereo unspecified),-0.684% [at 46 µM],–
CCOC(=O)c1ccccc1C,-0.0224%,–
CC1CC(=O)NN=C1c1ccc(NCC(C)(C)NCC(O)COc2cc(Cl)ccc2C#N)cc1 (stereo unspecified),0.167% [at 46 µM],–
CC[C@@H]([C@H](C)O)n1ncn(-c2ccc(N3CCN(c4ccc(OC[C@@H]5CO[C@@](Cn6cncn6)(c6ccc(F)cc6F)C5)cc4)CC3)cc2)c1=O,-0.0315% [at 46 µM],–
CCn1nc(C)c2c1C(=O)NCC(c1ccc(O)cc1)=N2,-0.0318%,–
CCn1cc(C(=O)O)c(=O)c2cc(F)c(N3CCNCC3)nc21,-0.616% [at 18.6 µM],–
CNC(=S)NC,0.0736%,–
CCCCOC(=O)CCS,-0.587%,–
Fc1c(F)c(F)c(Br)c(F)c1F,-0.0899%,–
N#C/C(=C1\SCC(c2ccccc2Cl)S1)n1ccnc1 (stereo unspecified),-0.0952% [at 46 µM],–
CCC(C)(C)C1CCC(O)CC1 (stereo unspecified),-0.667%,–
O=S(=O)(c1ccccc1)c1ccc(Cl)cc1,-0.259%,–
CC(C)OCC1CO1 (stereo unspecified),0.391%,–
c1cnc2c(n1)CCCC2,0.485%,–
COC(=O)Nc1nc2ccc(C(=O)c3cccs3)cc2[nH]1,0.0512% [at 46 µM],–
CCCCCCCCCCCC[N+](C)(C)CC(=O)[O-],0.0185%,–
O=C(Nc1ccc([N+](=O)[O-])cc1)Nc1ccc([N+](=O)[O-])cc1,0.365% [at 46 µM],–
